# Tests used:
# Assay in all cases: universal protein binding microarray (PBM); transcription factors of Arabidopsis thaliana; high values mean tight binding
# [1] = target: T1, GST-ANAC092(1-176) (Arabidopsis thaliana, UniProt Q9FKA0 1-176); conditions: protein: recombinant; tags: GST; chain copies: 2; dsDNA, one strand shown
# T1 sequence: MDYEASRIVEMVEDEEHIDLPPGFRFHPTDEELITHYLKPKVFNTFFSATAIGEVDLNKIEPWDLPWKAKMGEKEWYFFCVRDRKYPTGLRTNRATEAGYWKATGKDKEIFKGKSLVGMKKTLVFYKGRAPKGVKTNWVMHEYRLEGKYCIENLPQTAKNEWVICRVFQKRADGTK
# Method in brief: (§1)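 GST-tagged proteins (NAC-domain, full-length or DNA-binding-domain) were induced in cells, with zinc acetate supplied for zinc-finger proteins, then purified on glutathione–Sepharose 4B. Each was tested in duplicate at 200 to 500 nM final on custom all-10-mer Agilent 4 × 180K arrays rendered double-stranded by primer extension. The binding value is the normalised enrichment score (E-score) across gapped and ungapped 8-mers.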
# [2] = target: GST-NTL6(1-168) (Arabidopsis thaliana, UniProt Q9SCK6 1-168); conditions: protein: recombinant; tags: GST; chain copies: 2; dsDNA, one strand shown
# Sequence of GST-NTL6(1-168) (Q9SCK6 1-168): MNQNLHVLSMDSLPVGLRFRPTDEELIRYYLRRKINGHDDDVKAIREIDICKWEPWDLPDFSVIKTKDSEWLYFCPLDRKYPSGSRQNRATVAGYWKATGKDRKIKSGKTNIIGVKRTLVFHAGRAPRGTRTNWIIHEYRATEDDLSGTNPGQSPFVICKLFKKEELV
# Method in brief: as §1
# [3] = target: T2, GST-ANAC019 NAC domain (Arabidopsis thaliana, UniProt Q9C932 14-162); conditions: protein: recombinant; tags: GST; chain copies: 2; dsDNA, one strand shown
# T2 sequence: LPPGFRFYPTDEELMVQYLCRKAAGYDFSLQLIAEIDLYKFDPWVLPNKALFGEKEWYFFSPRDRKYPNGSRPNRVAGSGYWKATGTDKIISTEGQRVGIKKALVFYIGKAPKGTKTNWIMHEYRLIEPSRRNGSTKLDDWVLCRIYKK
# Method in brief: as §1
# [4] = target: T3, GST-NAP(1-166) (Arabidopsis thaliana, UniProt O49255 1-166); conditions: protein: recombinant; tags: GST; chain copies: 2; dsDNA, one strand shown
# T3 sequence: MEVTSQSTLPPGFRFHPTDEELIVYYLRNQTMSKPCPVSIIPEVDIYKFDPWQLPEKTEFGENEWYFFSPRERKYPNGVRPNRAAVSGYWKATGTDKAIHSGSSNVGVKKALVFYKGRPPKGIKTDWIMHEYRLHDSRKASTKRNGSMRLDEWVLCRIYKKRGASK
# Method in brief: as §1
# [5] = target: T4, GST-NTL8 NAC domain (Arabidopsis thaliana, UniProt Q9XIN7 14-156); conditions: protein: recombinant; tags: GST; chain copies: 2; dsDNA, one strand shown
# T4 sequence: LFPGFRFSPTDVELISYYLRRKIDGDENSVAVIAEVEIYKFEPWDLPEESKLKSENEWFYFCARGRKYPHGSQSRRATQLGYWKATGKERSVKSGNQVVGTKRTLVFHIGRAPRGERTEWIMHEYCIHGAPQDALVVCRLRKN
# Method in brief: as §1
# [6] = target: GST-WRKY1(266-371) (Arabidopsis thaliana, UniProt Q9SI37 266-371); conditions: protein: recombinant; tags: GST; dsDNA, one strand shown
# Sequence of GST-WRKY1(266-371) (Q9SI37 266-371): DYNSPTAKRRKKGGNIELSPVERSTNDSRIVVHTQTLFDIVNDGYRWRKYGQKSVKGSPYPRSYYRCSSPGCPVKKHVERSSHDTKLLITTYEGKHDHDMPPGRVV
# Method in brief: as §1
# [7] = target: T5, GST-ATAF1 NAC domain (Arabidopsis thaliana, UniProt Q39013 7-158); conditions: protein: recombinant; tags: GST; chain copies: 2; dsDNA, one strand shown
# T5 sequence: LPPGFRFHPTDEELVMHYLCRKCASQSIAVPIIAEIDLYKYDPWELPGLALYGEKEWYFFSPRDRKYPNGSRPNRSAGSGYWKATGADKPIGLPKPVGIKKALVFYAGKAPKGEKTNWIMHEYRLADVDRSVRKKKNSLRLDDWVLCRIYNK
# Method in brief: as §1
# [8] = target: T6, GST-ANAC092(1-285) full length (Arabidopsis thaliana, UniProt Q9FKA0 1-285); conditions: protein: recombinant; tags: GST; chain copies: 2; dsDNA, one strand shown
# T6 sequence: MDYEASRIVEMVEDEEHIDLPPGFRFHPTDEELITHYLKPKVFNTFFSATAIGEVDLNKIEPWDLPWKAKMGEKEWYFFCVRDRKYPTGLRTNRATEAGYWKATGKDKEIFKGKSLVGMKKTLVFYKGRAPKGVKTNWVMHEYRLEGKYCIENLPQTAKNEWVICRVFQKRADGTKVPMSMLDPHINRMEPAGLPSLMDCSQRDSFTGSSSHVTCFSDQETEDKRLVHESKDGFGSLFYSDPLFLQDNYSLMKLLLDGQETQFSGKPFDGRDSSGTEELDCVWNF
# Method in brief: as §1
# [9] = target: T7, GST-NST2(1-184) (Arabidopsis thaliana, UniProt Q9M274 1-184); conditions: protein: recombinant; tags: GST; chain copies: 2; dsDNA, one strand shown
# T7 sequence: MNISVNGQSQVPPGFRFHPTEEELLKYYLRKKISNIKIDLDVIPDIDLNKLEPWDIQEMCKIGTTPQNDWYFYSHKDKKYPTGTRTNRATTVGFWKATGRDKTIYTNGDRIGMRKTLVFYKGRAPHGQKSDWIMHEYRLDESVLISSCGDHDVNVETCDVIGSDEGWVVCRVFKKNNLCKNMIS
# Method in brief: as §1
# [10] = target: T8, GST-ANAC055(1-171) (Arabidopsis thaliana, UniProt Q9LDY8 1-171); conditions: protein: recombinant; tags: GST; chain copies: 2; dsDNA, one strand shown
# T8 sequence: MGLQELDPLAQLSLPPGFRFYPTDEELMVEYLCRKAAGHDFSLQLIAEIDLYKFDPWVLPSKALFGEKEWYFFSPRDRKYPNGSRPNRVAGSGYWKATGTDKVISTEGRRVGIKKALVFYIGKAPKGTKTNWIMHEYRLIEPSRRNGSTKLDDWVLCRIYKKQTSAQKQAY
# Method in brief: as §1
sequence,measurement,setting,value
CCCTTGAC,binding signal,[1],0.0597 E-score
same,binding signal,[2],0.0561 E-score
same,binding signal,[3],0.0511 E-score
same,binding signal,[4],0.067 E-score
same,binding signal,[5],0.151 E-score
same,binding signal,[6],0.459 E-score
CTGGTCAA,binding signal,[1],0.0676 E-score
same,binding signal,[6],0.488 E-score
GGTCAAAC,binding signal,[1],0.0595 E-score
same,binding signal,[7],0.0641 E-score
same,binding signal,[8],0.0869 E-score
same,binding signal,[9],0.0597 E-score
same,binding signal,[6],0.494 E-score
GGTCAACC,binding signal,[1],0.144 E-score
same,binding signal,[3],0.0527 E-score
same,binding signal,[7],0.0896 E-score
same,binding signal,[8],0.061 E-score
same,binding signal,[6],0.491 E-score
GGCTTGAC,binding signal,[1],0.0969 E-score
same,binding signal,[6],0.452 E-score
GACTGACC,binding signal,[6],0.42 E-score
AGTCAAGA,binding signal,[2],0.0587 E-score
same,binding signal,[6],0.471 E-score
ACTTGACC,binding signal,[1],0.0892 E-score
same,binding signal,[3],0.05 E-score
same,binding signal,[8],0.0507 E-score
same,binding signal,[9],0.11 E-score
same,binding signal,[5],0.0948 E-score
same,binding signal,[6],0.47 E-score
CCTTGACC,binding signal,[6],0.487 E-score
AAGTCAGC,binding signal,[2],0.14 E-score
same,binding signal,[6],0.459 E-score
GGGTCAAA,binding signal,[1],0.0694 E-score
same,binding signal,[9],0.0921 E-score
same,binding signal,[6],0.48 E-score
GCATTGAC,binding signal,[1],0.0797 E-score
same,binding signal,[7],0.0849 E-score
same,binding signal,[9],0.0561 E-score
same,binding signal,[6],0.47 E-score
GCGAAGAC,binding signal,[2],0.12 E-score
same,binding signal,[3],0.0689 E-score
same,binding signal,[10],0.0506 E-score
same,binding signal,[4],0.0548 E-score
same,binding signal,[5],0.109 E-score
same,binding signal,[6],0.404 E-score
ACTGGTCA,binding signal,[1],0.127 E-score
same,binding signal,[6],0.433 E-score
GTTGACCA,binding signal,[1],0.131 E-score
same,binding signal,[6],0.492 E-score
TGACCAAA,binding signal,[1],0.0758 E-score
same,binding signal,[8],0.126 E-score
same,binding signal,[6],0.457 E-score
AAAGGTCA,binding signal,[1],0.0939 E-score
same,binding signal,[10],0.106 E-score
same,binding signal,[7],0.137 E-score
same,binding signal,[8],0.0795 E-score
same,binding signal,[5],0.154 E-score
same,binding signal,[6],0.424 E-score
CTGACTTA,binding signal,[2],0.195 E-score
same,binding signal,[6],0.42 E-score
GGGTCAAC,binding signal,[1],0.0723 E-score
same,binding signal,[8],0.0889 E-score
same,binding signal,[6],0.493 E-score
CGTCAACC,binding signal,[1],0.0573 E-score
same,binding signal,[8],0.0571 E-score
same,binding signal,[6],0.435 E-score
TGGGTCAA,binding signal,[1],0.156 E-score
same,binding signal,[8],0.159 E-score
same,binding signal,[5],0.0706 E-score
same,binding signal,[6],0.483 E-score
GAGGTCAA,binding signal,[6],0.485 E-score
AGTCAAGG,binding signal,[1],0.104 E-score
same,binding signal,[3],0.0733 E-score
same,binding signal,[8],0.139 E-score
same,binding signal,[4],0.0507 E-score
same,binding signal,[9],0.0876 E-score
same,binding signal,[6],0.475 E-score
GCGTGGAC,binding signal,[1],0.0916 E-score
same,binding signal,[3],0.0892 E-score
same,binding signal,[8],0.19 E-score
same,binding signal,[6],0.404 E-score
AAAGTCAG,binding signal,[1],0.1 E-score
same,binding signal,[3],0.0919 E-score
same,binding signal,[7],0.0653 E-score
same,binding signal,[9],0.085 E-score
same,binding signal,[6],0.461 E-score
CAAGTCAA,binding signal,[1],0.0929 E-score
same,binding signal,[7],0.0933 E-score
same,binding signal,[8],0.234 E-score
same,binding signal,[6],0.486 E-score
CCAGTCAA,binding signal,[1],0.0755 E-score
same,binding signal,[3],0.0525 E-score
same,binding signal,[6],0.474 E-score
AGTTGACC,binding signal,[2],0.0645 E-score
same,binding signal,[6],0.49 E-score
CTGACCAA,binding signal,[6],0.427 E-score
AGGTCAGA,binding signal,[2],0.0962 E-score
same,binding signal,[6],0.449 E-score
TGACCTAA,binding signal,[2],0.0566 E-score
same,binding signal,[6],0.419 E-score
